Sampled rows, rich in hits. Any-hit rate of the full collection: about 2.7%.
TrxR1 inh – blocks rat thioredoxin reductase 1; O89049; recombinant rTrxR1, NADPH fluorescence consumption, selenite substrate; Potency, µM (doses to about 114 µM), without a hit: at the highest dose activity change, negative = inhibition, usual class: inhibitors; 390,000 compounds, 1% hits; AID 588453; also: % is scaled to controls: 0 for no effect and ±100 for the full control effect; nearly all actives have a fitted effect of over 65% in size
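Rat TrxR1 (90 nM in the dispensed reagent) was pre-reduced with 400 uM NADPH for 5 min at room temperature, then incubated with compound for 15 min. After 400 uM selenite was added, NADPH fluorescence (Ex 340/Em 450 nm) was followed for 8 min.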
GLP1R cytotox – cytotoxicity in counter-screen for GLP-1R inverse agonists. HEK293 cAMP-luciferase reporter cells, luminescence, 24 h. Potency, µM (highest dose often 38.3 µM), without a hit: top-dose activity change, negative = inhibition, usual class: inhibitors. 410,000 compounds, 0.13% hits. AID 624418;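 also: loss of luciferase light is scored as toxicity; % is scaled to controls: 0 for no effect and ±100 for the full control effect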
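Here, cytotoxicity is scored as loss of luminescence. The MLSMR collection was tested on cells seeded in medium containing 10% Nu serum, with a 24 hr compound exposure preceded by 12 hours of culture.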
GLP1R ag – agonists of human GLP-1 receptor. P43220. HEK293 GLP-1R CRE-luciferase, luminescence, 4-6 h; cells express a hypersensitive GLP-1R form. Potency, µM (titrated, usually from 45.6 µM), for inactives: top-dose activation, most hits filed as activators. 380,000 compounds, 0.007% hits; also: % of control where 0% means no effect
Target sequence (P43220 whole entry, looked up): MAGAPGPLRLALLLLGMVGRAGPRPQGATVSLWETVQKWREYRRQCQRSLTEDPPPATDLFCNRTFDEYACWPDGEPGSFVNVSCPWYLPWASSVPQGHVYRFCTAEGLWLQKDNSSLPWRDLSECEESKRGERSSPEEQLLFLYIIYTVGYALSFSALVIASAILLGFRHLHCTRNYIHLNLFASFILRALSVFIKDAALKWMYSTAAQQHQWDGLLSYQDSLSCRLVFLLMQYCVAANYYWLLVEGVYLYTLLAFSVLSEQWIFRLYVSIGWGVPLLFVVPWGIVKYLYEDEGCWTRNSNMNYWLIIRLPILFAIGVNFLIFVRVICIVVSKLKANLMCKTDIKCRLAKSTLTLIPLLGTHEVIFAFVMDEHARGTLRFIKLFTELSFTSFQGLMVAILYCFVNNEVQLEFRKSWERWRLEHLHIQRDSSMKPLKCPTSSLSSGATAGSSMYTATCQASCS
GLP-1R inv ag – acts as inverse agonist at human GLP-1 receptor; 410,000 compounds, 1.6% hits; AID 624417; P43220; HEK293 GLP-1R CRE-luciferase, luminescence, 24 h; GLP-1R form is constitutively active; Potency, µM (titrated, usually from 38.3 µM), for inactives: at the highest dose activity change, negative = inhibition, most hits filed as inhibitors; also: % is scaled to controls: 0 for no effect and ±100 for the full control effect; nearly all actives have a fitted effect of over 55% in size
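GLP-1R inverse agonism mode: basal reporter luminescence in engineered HEK293 cells measured after one day of compound exposure at 37 deg C, with a 12 min room-temperature detection step.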
mIDH1 inhibitor – blocks human mutant IDH1 R132H enzyme; O75874; IDH1-R132H enzyme, NADPH consumption, diaphorase/resazurin fluorescence; 390,000 compounds, 0.093% hits; Potency, µM (doses to about 76.6 µM), for inactives: top-dose activity change, negative = inhibition, hits mostly inhibitors; also: % is scaled to controls: 0 for no effect and ±100 for the full control effect; nearly all actives have a fitted effect of over 65% in size
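IDH1-R132H (0.5 ug/mL dispensed) in pH 7.5 Tris buffer was preincubated 30 min with compound, then given a substrate mix of 0.016 mM NADPH and 2 mM alpha-KG for 80 min at room temperature; remaining NADPH was read by diaphorase/resazurin fluorescence.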
TrxR1 substrate – substrates of rat thioredoxin reductase 1; O89049; purified TrxR1 substrate turnover, NADPH consumption readout; Potency, µM (highest dose often 114 µM), for inactives: at the highest dose activity change, negative = substrate turnover; 390,000 compounds, 0.01% hits; AID 588456; also: % is scaled to controls: 0 for no effect and ±100 for the full control effect; nearly all actives have a fitted effect of over 50% in size
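Rat TrxR1, dispensed at 90 nM, was prereduced with 400 uM NADPH (final) for 5 min at ~22 deg C, then incubated with compound 15 min before 400 uM selenite. A first-read NADPH fluorescence drop versus no-compound background flagged substrates.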
Starred values were filed as active, the others as inactive; i = inactive; u = inconclusive; x = not tested or not shown; [ ] = remark or other dose. Calls follow the shape of the dose curve; as a rule, active = well fitted curve in the direction sought with a large enough effect; inconclusive = small, poorly fitted or top-dose-only effect, or another doubt; inactive = no such curve, though single readings can be large; an effect the other way counts as inactive or inconclusive. Potency is read from the fitted curve at half-maximal effect.

SMILES | TrxR1 inh | GLP1R cytotox | GLP1R ag | GLP-1R inv ag | mIDH1 inhibitor | TrxR1 substrate
O=[N+]([O-])c1ccc(-c2csc(Nc3ccccc3)n2)cc1 | 3% | x | x | x | x | -2%
Cc1cccc(NC(=O)CSc2ccc(-c3ccco3)nn2)c1C | 13µM* | 7% | 6% | 8% | 0% | -6%
CCN(CC)/[N+]([O-])=N/OCOC(=O)C(C)c1ccc2cc(OC(C)=O)ccc2c1 (configuration not stated) | 22% | x | x | x | x | 5%[0.457 µM]
Cc1ccc(-c2nc3ccccc3o2)cc1NC(=O)C(C)Oc1ccccc1 (configuration not stated) | 17% | x | x | x | x | 8%
CCCCCn1c(=O)[nH]c2cc(C(=O)N3CCN(c4cccc(Cl)c4)CC3)ccc2c1=O | 7%[2.29 µM] | 1% | 0% | 13% | 9% | 0%
COc1ccc2nc(-c3ccco3)c(-c3ccco3)nc2c1 | 8.9µM* | i | 21% | 1% | 16% | 28%
COc1ccc(CCCc2nnc(SCC(=O)Nc3ccc(F)cc3)o2)cc1C | 12% | 0% | x | 10% | 2% | 2%
COc1ccc(NC(=S)NC(=NS(=O)(=O)c2ccc(Cl)cc2)c2ccccc2)cc1 | -76%[57.1 µM] | u | 17% | u | 9% | -3%[57.1 µM]
Cc1ccc([C@H]2C(C(=O)O)=C[C@@H](C(C)(C)C)N2S(=O)(=O)c2ccc(C)cc2)cc1 | -9% | 3% | -5% | -24% | -1% | -2%
Cc1ccc2nc(-c3ccc(NC(=S)NC4CC(C)(C)NC(C)(C)C4)cc3)sc2c1 | 18%[57.1 µM] | u | 5% | 5µM* | 3% | -2%[57.1 µM]
COc1cc(/C=C/C(=O)O[C@H]2CC[C@]34C[C@]35CC[C@]3(C)[C@@H]([C@H](C)CCC=C(C)C)CC[C@@]3(C)C5CCC4C2(C)C)ccc1O (some centres not stated) | x | x | -4% | x | x | x
CC(=O)Oc1oc(-c2ccccc2)nc1/C=N/c1ccccn1 | 7.1µM* | -7% | -5% | -1% | -2% | -3%
c1cncc(-c2nc(-c3ccco3)cs2)c1 | 35µM* | 6% | 5% | 14% | 0% | 13%[57.1 µM]
CCOC(=O)CC(NC(=O)CCc1c(C)nc2c(-c3ccccc3)c(C)nn2c1C)c1ccc(C)cc1 (configuration not stated) | 17% | -16% | -3% | -2% | 12% | 0%
Cc1cc(C)c(S(=O)(=O)/N=C2/C=C(Sc3ncn[nH]3)C(=O)c3ccccc32)cc1C | u | u | -33% | 10µM* | 16% | 14µM*
Cc1ccc(OCCCCCCN2CCNCC2)c(Br)c1 | -3%[11.4 µM] | u | -3% | 2.8µM* | 5% | -3%[11.4 µM]
c1ccc(Nc2nc(NCc3ccco3)c3ccccc3n2)cc1 | 15%[57.1 µM] | u | -9% | 2.2µM* | -7% | 7%[57.1 µM]
O=C(/C=C/c1ccco1)N(Cc1ccccc1)C1CCS(=O)(=O)C1 (configuration not stated) | -76% | 9% | 6% | 5% | 3% | 6%[11.4 µM]
COc1cc(NC(=O)c2ccc(S(=O)(=O)N(C)c3ccccc3)cc2)cc(OC)c1 | 11% | -12% | 2% | 10µM* | -6% | -1%
CCn1c(C(=O)NCc2ccc(C)cc2)cc2sc(Cl)cc21 | 8% | 1% | x | 0% | x | 2%
Cc1c(C(=O)NCc2ccccc2Cl)sc2nc3n(c(=O)c12)CCCC3 | -8% | -3% | x | -18% | 19% | 5%[11.4 µM]
CCOC(=O)c1nn(-c2cccc(OC)c2)c(-c2ccccc2)c1C(=O)c1ccccc1 | 5% | -3% | 7% | 5.6µM* | 5% | -9%
S=C1SCN(Cc2ccccc2)CN1Cc1ccccc1 | 17% | u | 25% | u | 0% | 6%
CCc1ccc(C(c2ccccc2)c2c[nH]c3ccc(C)cc23)s1 (configuration not stated) | -7% | -1% | x | u | 2% | -8%
CCN(Cc1ccccc1)C(=O)c1cc2ccc3cccnc3c2[nH]1 | -9% | -4% | x | u | 11% | -4%
CC1=CC(C)(C)n2c(O)c(N=NC(N)=S)c3cc(C)cc1c32 | 7% | 2.8µM* | 5% | 2µM* | 1% | 1%

Source: PubChem BioAssay
